Screens as filed in PubChem.
NR1D1 modulator – modulators of human Rev-erb alpha DNA binding; P20393; Rev-erbα–FITC-DNA binding, fluorescence polarization, 90 min; activity, % at 10 µM; hit rate 0.79% among 370,000;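 active means activity above about 14%, limit read from the data; passing the limit was not always enough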
Target sequence (P20393 whole entry, looked up): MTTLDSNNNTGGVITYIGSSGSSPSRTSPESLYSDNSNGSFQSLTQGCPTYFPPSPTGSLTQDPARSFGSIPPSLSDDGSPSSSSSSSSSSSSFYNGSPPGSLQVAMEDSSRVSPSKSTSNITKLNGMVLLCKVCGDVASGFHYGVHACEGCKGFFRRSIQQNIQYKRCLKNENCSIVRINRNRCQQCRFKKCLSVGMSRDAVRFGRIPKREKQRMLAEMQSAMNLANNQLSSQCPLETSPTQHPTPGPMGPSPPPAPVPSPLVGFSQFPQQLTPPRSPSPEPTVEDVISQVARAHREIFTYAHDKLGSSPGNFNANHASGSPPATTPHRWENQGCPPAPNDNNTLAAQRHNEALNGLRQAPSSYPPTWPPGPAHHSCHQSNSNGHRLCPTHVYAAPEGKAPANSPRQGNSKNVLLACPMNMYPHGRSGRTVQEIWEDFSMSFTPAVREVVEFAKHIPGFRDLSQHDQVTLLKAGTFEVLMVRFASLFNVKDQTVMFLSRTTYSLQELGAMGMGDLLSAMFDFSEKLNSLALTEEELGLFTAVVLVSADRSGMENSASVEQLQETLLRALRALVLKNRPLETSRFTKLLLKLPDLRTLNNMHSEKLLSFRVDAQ
PKA-R2B activ – activators of human PKA-R2B complex | PKA-R2B holoenzyme dissociation, Cy5-IP20 fluorescence polarization; R2B truncated from residue 108, S112A mutant; 0% DMSO only, 100% 113 µM cGMP | activation, % at 11.4 µM | hit rate 0.079% among 340,000 | P22694+P31323;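 active means activation above a cutoff set at the mean over all compounds plus 3 SD, cut at about 18% in these data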;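 further: higher means more holoenzyme dissociation and a rise in polarization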
PKA-R1A activ – activates the PKA-R1A holoenzyme complex; P00514+P68181; PKA-R1A dissociation, Cy5-IP20 fluorescence polarization; scaled: DMSO 0%, 113 µM cGMP 100%; activation, % at 11.4 µM; hit rate 0.083% among 340,000; AID 504707;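 active means percent activation above the mean of all tested compounds plus 3 SD, cut at about 19% in these data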;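 further: higher means more PKAc released from R1A so a rise in polarization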
PG9 Ab binder – binds the HIV-1 gp120 antibody PG9; TR-FRET gp120-PG9 antibody binding; inhibition, % at 6.7 µM; hit rate 0.43% among 360,000; AID 624416; in the data active means inhibition above about 8.5%
Rev-erbA confirm – Rev-erb alpha (human) modulation, hit confirmation | shares compounds with NR1D1 modulator | Rev-erb alpha FITC-DNA binding, fluorescence polarization, 90 min | activation, % at 25 µM | hit rate 61% among 3,000 | AID 1259319;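 active means activation at or above a set limit, or at least 3 SD above the negative control mean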
RORg counter – counter-screen for Rev-erb alpha modulators: RORgamma DNA binding | shares compounds with NR1D1 modulator | hit rate 8% among 910 | AID 1259320 | IC50, µM | purified RORgamma protein-FITC-DNA binding, fluorescence polarization;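 active means Compounds whose fitted half-maximal concentration for disrupting protein-DNA binding is below 10 micromolar; the record names Rev-erb in its text, so the target is in doubt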
Each line names hits and unclear results; the compound was inactive in the other large screens (follow-up assays come after a bar, where shown). Only some compounds are listed: those with a hit (about 1.2% of all), similar ones and a draw of the others.

CCN(CC)C(=O)CSc1nc(C)cc(-c2cccs2)c1C#N	NR1D1 modulator 78 | Rev-erbA confirm 51 | RORg counter inactive
CC(C)(C)c1ccc(C(=O)NCC(=O)OCC(=O)c2ccc3c(c2)-c2ccccc2C3)cc1	NR1D1 modulator 26 | Rev-erbA confirm inactive
CCCCn1c(=O)[nH]c(=O)c2c1nc(-c1ccc(OCCC)c(OCC)c1)n2C	NR1D1 modulator 21 | Rev-erbA confirm inactive
Cc1cccc(C)c1NC(=O)C1C(c2ccc3c(c2)OCO3)=Nc2ccccc2N1C(=O)c1cccc2ccccc12 (stereo not given)	NR1D1 modulator 29 (no result: PKA-R2B activ, PKA-R1A activ) | Rev-erbA confirm 17
O=C(CSc1nc2ccccc2o1)Nc1nc2ccc(Br)cc2s1	none
CCOC(=O)Cn1c(=NC(=O)c2nc3ccccc3s2)sc2cc(S(N)(=O)=O)ccc21	NR1D1 modulator 48 | Rev-erbA confirm 29
Cc1cc(C)nc(NS(=O)(=O)c2ccc(N/C=C/C(=O)c3ccc(Cl)c(Cl)c3)cc2)n1	NR1D1 modulator 32 | Rev-erbA confirm 19
COCCN1CCC(CNCc2cn[nH]c2-c2ccc(C)c(C)c2)C1 (stereo not given)	none
CCOC(=O)c1ccccc1NC(=O)c1n[nH]c(=O)c2ccccc12	NR1D1 modulator 53 | Rev-erbA confirm 25
CC(C)C[C@H](NC1(C(=O)NCCc2c[nH]c3ccccc23)CCOCC1)C(=O)NCCCc1ccccc1	none (no result: PKA-R2B activ, PKA-R1A activ, PG9 Ab binder)
CSc1nc(N)n2nc(C)cc2n1	none (no result: PKA-R2B activ, PKA-R1A activ)
O=C(Nc1ccc(F)cc1)OCc1cn(Cc2cc(F)cc(F)c2)nn1	none (no result: PKA-R2B activ, PKA-R1A activ, PG9 Ab binder)
CC(=O)N[C@@H](C)CCc1ccc(Oc2ccc(OC(C)C)nc2)cc1	none (no result: PKA-R2B activ, PKA-R1A activ, PG9 Ab binder)
CC(C)c1cc(Br)ccc1OCCN1C(=O)NC(C)(C)C1=O	NR1D1 modulator 14 | Rev-erbA confirm inactive
CCCCOCCCNC(=O)C[C@@H]1C(=O)N2CCCC3=C2[C@@]1(C(=O)OCC)CCC3	none (no result: PKA-R2B activ, PKA-R1A activ, PG9 Ab binder)
O=C(Nc1cccc(-c2nc3ccccc3o2)c1)c1ccc(N2C(=O)C3C4C=CC(C4)C3C2=O)cc1 (stereo not given)	none
Cc1ccccc1NC(=O)Nc1ccc2c(c1)C(=O)N(C)[C@H]1CC[C@H](CC(=O)NCC3CC3)O[C@@H]1CO2	NR1D1 modulator 30 (no result: PKA-R2B activ, PKA-R1A activ, PG9 Ab binder) | Rev-erbA confirm 14
N#CCNC(=O)c1nn2c(C(F)(F)F)cc(-c3ccccc3)nc2c1Br	NR1D1 modulator 57 | Rev-erbA confirm 31 | RORg counter inactive
CCOC(=O)c1sc(=NC(=O)CCSc2ccccc2)n(C)c1C	NR1D1 modulator 27 | Rev-erbA confirm inactive
CSc1nc2cc(C)nn2c(-c2ccccc2Cl)c1C#N	NR1D1 modulator 42 | Rev-erbA confirm inactive
CC(C)N1Cc2nnn(Cc3ccccc3)c2-c2cc(F)ccc2S1(=O)=O	none (no result: PKA-R2B activ, PKA-R1A activ, PG9 Ab binder)
C#CCN1CC(N(C)CCOC(=O)c2ccc(C(C)(C)C)cc2)CS1(=O)=O (stereo not given)	none (no result: PKA-R2B activ, PKA-R1A activ, PG9 Ab binder)
CCN(c1ccc(F)cc1)S(=O)(=O)c1ccc2[nH]cc(C(=O)NCCCN3CCOCC3)c(=O)c2c1	none
CCOc1cc(-c2nc(-c3ccncc3)no2)cc(OCC)c1OCC	NR1D1 modulator 28 | Rev-erbA confirm inactive
CNC[C@H](O)[C@@H](O)[C@H](O)[C@H](O)CO	none (no result: PKA-R2B activ, PKA-R1A activ, PG9 Ab binder)
O=C(NCCc1c[nH]c2ccccc12)c1ccc(Sc2ccccc2Cl)c([N+](=O)[O-])c1	none (no result: PKA-R2B activ, PKA-R1A activ, PG9 Ab binder)
CCOC(=O)c1ccc(NC(=O)c2n[nH]c(=O)c3ccccc23)cc1	none
CCOC(=O)c1sc(NC(=O)c2ccccc2C(=O)O)c(C(=O)OCC)c1C	none
CCCC(=O)N=C1SC2CS(=O)(=O)CC2N1c1ccc(-c2nc3ccc(C)cc3s2)cc1 (stereo not given)	NR1D1 modulator 38 | Rev-erbA confirm inactive
COc1cc(C=NNC(=O)CN2CCN(Cc3ccc(C)cc3)CC2)cc(OC)c1O	none (no result: PKA-R2B activ, PKA-R1A activ, PG9 Ab binder)
COc1ccc(-n2nc(C(=O)NCC(=O)Nc3cc(OC)ccc3OC)c3ccccc3c2=O)cc1	none
CC(=O)c1ccc([C@H](O)[C@@H](C(=O)N(C)c2ccccc2)C2CC2)cc1	none (no result: PKA-R2B activ, PKA-R1A activ, PG9 Ab binder)
COc1ccccc1C(=O)CSc1nnc(-c2ccncc2)n1-c1ccc(Cl)cc1	none (no result: PKA-R2B activ, PKA-R1A activ, PG9 Ab binder)
COc1ccc(CCNc2nc3ccccc3n3nnnc23)cc1OC	NR1D1 modulator 30 | Rev-erbA confirm 22
Cc1nc2c(C)cccn2c(=O)c1NC(=O)c1cccs1	none
O=C(CCc1ccccc1)N[C@H]1[C@H](OC(=O)c2ccco2)CCC[C@@]12C(=O)N(Cc1ccccc1)c1ccccc12	none (no result: PKA-R2B activ, PKA-R1A activ, PG9 Ab binder)
COc1ccccc1C(=O)Nc1nnc(-c2ccc(F)cc2)s1	NR1D1 modulator 36 | Rev-erbA confirm 39 | RORg counter inactive
CCOC(=O)c1ccc2c(c1)sc(=NC(=O)c1ccco1)n2CCOC	NR1D1 modulator 35 | Rev-erbA confirm 25
CC(=O)[C@@H]1[C@@H]2C(=O)N(Cc3ccccc3)C(=O)[C@@H]2C2c3ccccc3C=CN21 (stereo not given in full)	NR1D1 modulator 26 | Rev-erbA confirm 28
COc1ccc(Oc2c(Cl)cnn(CC(=O)C(c3ccccc3)c3ccccc3)c2=O)cc1	NR1D1 modulator 78 (no result: PKA-R2B activ, PKA-R1A activ, PG9 Ab binder) | Rev-erbA confirm 57 | RORg counter inactive
CCCCCn1c(SCC#N)nc2cc(C(=O)NCC3CCCO3)ccc2c1=O (stereo not given)	NR1D1 modulator 71, PG9 Ab binder 68 | Rev-erbA confirm 38
COC(=O)c1ccccc1NC(=O)c1cn(-c2ccc(C)c(C)c2)c(=O)c2ccccc12	NR1D1 modulator 42 | Rev-erbA confirm 48 | RORg counter inactive
CCOC(Cn1c(SCc2cc(C(C)=O)ccc2OC)nc2ccccc2c1=O)OCC	NR1D1 modulator 34 | Rev-erbA confirm 34 | RORg counter inactive
O=C(CN(CCc1ccccc1)S(=O)(=O)c1cccs1)N1CCOCC1	none (no result: PKA-R2B activ, PKA-R1A activ, PG9 Ab binder)
C=CCn1c(COc2ccccc2)nnc1SCC(=O)Nc1ccc(S(=O)(=O)Nc2cc(C)nc(C)n2)cc1	none (no result: PKA-R2B activ, PKA-R1A activ, PG9 Ab binder)
Cc1ccc2cc(C#N)c(SCC(=O)N3CCCc4ccccc43)nc2c1C	none
COc1ccc2nc(SCC(=O)Nc3cc(C)on3)c(C#N)cc2c1	NR1D1 modulator 61 | Rev-erbA confirm 27
Cn1c(=O)c(C(=O)Nc2ccccc2S(N)(=O)=O)c(O)c2ccccc21	none
O=C(CN[C@@H](Cc1c[nH]c2ccccc12)C(=O)NCCc1c[nH]c2ccccc12)NC1CCCCC1	none (no result: PKA-R2B activ, PKA-R1A activ, PG9 Ab binder)
CCOc1ccc(CCNc2nc3ccccc3n3c(C)nnc23)cc1OCC	none
CC1(C)Cc2nc3sc4c(SCC(=O)O)ncnc4c3cc2CO1	none
Cn1c2ccccc2c(=O)c2c(=O)n(C3CCCCCC3)c(C3CCCCC3)nc21	NR1D1 modulator 161 | Rev-erbA confirm 79
NC(=NCCc1c[nH]c2ccccc12)NC(=O)OCc1ccccc1	none (no result: PKA-R2B activ, PKA-R1A activ, PG9 Ab binder)
CC(=O)N1CCCc2cc(S(=O)(=O)N3CCCC(C(=O)N4CCN(c5cc(C)ccc5C)CC4)C3)ccc21 (stereo not given)	NR1D1 modulator 17 | Rev-erbA confirm 18
